From PubChem BioAssay (NCATS)
Records with an inconclusive call do not appear. Calls of active or inactive are those of the source. Calls come from the whole dose curve; as a rule, active = well fitted curve in either direction with a large enough effect (not every such curve was filed as active); inconclusive = small, poorly fitted or top-dose-only effect, or another doubt; inactive = flat fitted curve, though single readings scatter.
% is set by controls: 0 for no effect and ±100 for the full control effect.

Test: NFAT Signaling Pathway (AID 444);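 note: carbachol stimulus at about its EC50 of 1 µM final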
Settings: Jurkat NFAT-bla M1, carbachol, beta-lactamase ratio, 5 h; at 17.2 µM (top of the series) unless noted
How it was run: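 Read-out: CCF4 FRET ratio (460 nm/530 nm) after 1 h RT dye loading, used for %activity and AC50 from titration series. Cells: Jurkat NFAT-β-lactamase/M1 line, treated with compound plus 1 uM carbachol for 5 h, 37 °C.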
For Cc1cc(=O)n2[nH]cnc2n1, the activity change, negative = inhibition was 10.4% (inactive).
With CCCCCSc1nc(C)c(CC(=O)O)c(=O)[nH]1 the activity change, negative = inhibition was 15.5% (inactive).
In the case of O=C(NC1CCS(=O)(=O)C1)N1CCCCC1 (centres undefined), the activity change, negative = inhibition is reported as -4.07% (inactive).
In the case of O=C(Cc1cscn1)c1ccc(O)cc1O, the activity change, negative = inhibition is reported as 4.07% (inactive).
In the case of CC1(c2cnc(Nc3ccccc3)s2)CCC(=O)O1 (centres undefined), the activity change, negative = inhibition is reported as -7.05% (inactive).
With CCCc1cc(=O)oc2c(CN3CCCC3)c(O)ccc12 the activity change, negative = inhibition was 8.87% (inactive).
With c1ccc(-c2nc(NCC3CCCO3)c3ccccc3n2)nc1 (centres undefined) the activity change, negative = inhibition was -27.7% (inactive).
In the case of Cn1ncc(N=Cc2ccccc2O)c1C(=O)Nc1ccccc1, the activity change, negative = inhibition is reported as 7.01% (inactive).
With Cc1sc(-n2c(C)ccc2C)c(C#N)c1C the activity change, negative = inhibition was -9.11% (inactive).
With Fc1ccc(C2C3=C(Nc4ncnn42)c2ccccc2OC3c2ccncc2)cc1 (centres undefined) the activity change, negative = inhibition was -17% (inactive).
In the case of COc1ccc(C2/C(=C(/O)c3cnn(-c4ccccc4)c3C)C(=O)C(=O)N2CCN(C)C)cc1OC (centres undefined), the activity change, negative = inhibition is reported as 18.7% (inactive).
For O=C(O)CCCC(=O)N1CCN(C(c2ccccc2)c2ccccc2)CC1, the activity change, negative = inhibition was 7.29% (inactive).
In the case of CCOC(=O)C1=C(C)N=C2SC(C)C(=O)N2C1c1cccc(F)c1 (centres undefined), the activity change, negative = inhibition is reported as 7.16% (inactive).
For COc1cccc(C2=CC(c3ccccc3)n3nnnc3N2)c1 (centres undefined), the activity change, negative = inhibition was -25.6% (inactive).
In the case of CN(C)CCCN(CCCNC(=O)/C=N/O)Cc1ccccc1, the activity change, negative = inhibition is reported as -11.6% (inactive).
With O=C(O)c1ccnc(C(=O)O)c1 the activity change, negative = inhibition was 0.361% (inactive).
In the case of CN1CCc2c(C#N)c(N3CCCCC3)nc(N3CCOCC3)c2C1, the activity change, negative = inhibition is reported as 20.7% (inactive).
For CC(=O)OCC(=O)[C@@]1(O)CC[C@H]2[C@@H]3CCC4=CC(=O)C=C[C@]4(C)[C@@]3(Cl)[C@@H](Cl)C[C@@]21C, the activity change, negative = inhibition was -9% (inactive).
For CCOc1ccc(C2C(C(=O)c3ccc(C)o3)=C(O)C(=O)N2CCN2CCOCC2)cc1OC (centres undefined), the activity change, negative = inhibition was 4.63% (inactive).
In the case of CCCOc1ccc(-c2nnc(N)s2)cc1, the activity change, negative = inhibition is reported as 2.03% (inactive).
With Cn1cc(Cl)nc1C(O)c1ccccc1 (centres undefined) the activity change, negative = inhibition was -2.26% (inactive).
In the case of Cc1cc(C)nc(N(C#N)CC(=O)N(c2ccccc2)C(C)C)n1, the activity change, negative = inhibition is reported as 4.64% (inactive).
For CCCC(=O)N1CCN(c2nc(CC(C)C)c3c(c2C#N)CCC3)CC1, the activity change, negative = inhibition was -18.4% (inactive).
With COCCNC(=O)C(C#N)c1nc2ccccc2nc1N1CCN(Cc2ccc3c(c2)OCO3)CC1 (centres undefined) the activity change, negative = inhibition was -26.8% (inactive).
For CC1(C)Cc2nc(N)c(C(=O)NCCO)cc2CO1, the activity change, negative = inhibition was 3.25% (inactive).
For COC(=O)c1ccccc1OCc1cccc(C)n1, the activity change, negative = inhibition was -4.22% (inactive).
In the case of Cc1cccc(C)c1N1C(=O)C2ON(c3ccccc3)C(c3ccncc3)C2C1=O (centres undefined), the activity change, negative = inhibition is reported as 11.5% (inactive).
For CC(=O)/C=C(\C)NCCNc1c(F)c(F)c(CO)c(F)c1F, the activity change, negative = inhibition was 1.05% (inactive).
With CCOC(=O)C1=C(C)OC(N)=C(C#N)C1c1cc2ccccc2nc1N1CCCCC1 (centres undefined) the activity change, negative = inhibition was -20.1% (inactive).
For O=C(c1nsnc1-c1ccccc1O)N1CCCCC1, the activity change, negative = inhibition was 6.47% (inactive).
With Cc1ccc2[nH]c3c(c2c1)CN(C(=O)CN1CCN(c2ccccn2)CC1)CC3 the activity change, negative = inhibition was 22.4% (inactive).
With CCC(=O)Nc1ccc(-c2nnc(-c3ccccc3)o2)cc1 the activity change, negative = inhibition was 4.89% (inactive).
For CCn1nnc(C(=O)O)c1C(=O)O, the activity change, negative = inhibition was 3.87% (inactive).
For COc1ccc(C(=O)Cn2c(N3CCCCC3)nc3c2c(=O)n(C)c(=O)n3C)cc1OC, the activity change, negative = inhibition was 21% (inactive).
With CCOC(=O)C(Oc1ccc(=O)[nH]n1)C(C)=O (centres undefined) the activity change, negative = inhibition was 5.95% (inactive).
With Cc1ccc(/C=c2\sc3n(c2=O)CN(c2ccc(Br)cc2)CN=3)o1 the activity change, negative = inhibition was -11.3% (inactive).
With COc1ccc(-c2nc3n(n2)C(=O)CC(c2ccco2)S3)cc1 (centres undefined) the activity change, negative = inhibition was 0.813% (inactive).
With CC(=O)c1c(C)c2c(n1CCN(C)C)CCCC2 the activity change, negative = inhibition was -7.5% (inactive).
In the case of CC(C)CC(C(=O)O)C(C)CC(=O)Nc1ccn(-c2ccccc2)n1 (centres undefined), the activity change, negative = inhibition is reported as 6.76% (inactive).
